An excerpt weighted towards active compounds, which were near 2.7% of everything screened.
BRCA1 expr act: qHTS Assay to Identify Small Molecule Activators of BRCA1 Expression. MCF7-BRCA1-FFLuc reporter, luminescence, 48 h; response scale: scaled: vehicle 0%, 10 µM genistein 100%. hit rate 1.1% among 380,000. Potency, µM (highest dose often 46.1 µM), hits mostly activators; note: nearly all actives have a fitted effect of over 80% in size
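Activators of BRCA1 expression were detected as increased firefly luciferase luminescence in engineered MCF7 cells after 48 h compound incubation. Signals were scaled to genistein 10 microM as full activation.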
GLP1R ag: qHTS of GLP-1 Receptor Agonists; Potency, µM (series often up to 45.6 µM), actives largely listed as activators; Glucagon-like peptide 1 receptor (Homo sapiens), P43220; HEK293 GLP-1R CRE-luciferase, luminescence, 4-6 h; cells express a hypersensitive GLP-1R form; hit rate 0.007% among 380,000
Target sequence (P43220 whole entry, looked up): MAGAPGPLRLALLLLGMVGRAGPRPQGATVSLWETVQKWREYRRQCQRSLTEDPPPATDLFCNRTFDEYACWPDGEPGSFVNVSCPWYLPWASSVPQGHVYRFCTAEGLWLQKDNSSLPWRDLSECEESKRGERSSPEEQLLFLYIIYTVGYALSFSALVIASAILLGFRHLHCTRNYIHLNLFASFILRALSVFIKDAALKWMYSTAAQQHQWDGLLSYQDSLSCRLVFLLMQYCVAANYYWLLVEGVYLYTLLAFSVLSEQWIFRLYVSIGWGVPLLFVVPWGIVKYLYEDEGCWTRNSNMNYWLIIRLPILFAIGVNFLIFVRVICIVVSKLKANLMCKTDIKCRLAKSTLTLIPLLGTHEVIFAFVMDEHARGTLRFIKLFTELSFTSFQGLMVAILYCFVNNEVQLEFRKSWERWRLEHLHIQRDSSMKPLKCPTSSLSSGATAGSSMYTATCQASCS
Integrin act MD: qHTS for Activators of Integrin-Mediated Alleviation for Muscular Dystrophy; alpha7betagal myoblasts, beta-gal FDG fluorescence, 48 h; AID 624291, 2012; hit rate 0.064% among 350,000; Potency, µM (series often up to 38.3 µM), most hits filed as activators; note: nearly all actives have a fitted effect of over 60% in size
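Alpha7betagal+/- myoblasts (passage 13) were plated 16-24 hr, then exposed to compounds (1:260 dilution of DMSO stock) for 48 hours at 37C. After MPER lysis, β-galactosidase reporter activity was read as FDG fluorescence (ex 480/em 540) after 30 minutes.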
GLP1R inv ag: qHTS of GLP-1 Receptor Inverse Agonists (Inhibition Mode); Potency, µM (highest dose often 38.3 µM), actives largely listed as inhibitors; hit rate 1.6% among 410,000; HEK293 GLP-1R CRE-luciferase, luminescence, 24 h; GLP-1R form is constitutively active; Glucagon-like peptide 1 receptor (Homo sapiens), P43220; note: nearly all actives have a fitted effect of over 55% in size
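Luminescence readout: a drop in cAMP-driven luciferase signal flags inverse agonism at a constitutively active GLP-1R stably expressed in HEK293. Compound exposure lasted 24 hr at 37 deg C, 5% CO2.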
HEK293 tox: qHTS of GLP-1 Receptor Inverse Agonists: Cytotox Screen | hit rate 0.13% among 410,000 | HEK293 cAMP-luciferase reporter cells, luminescence, 24 h | Potency, µM (titrated, usually from 38.3 µM), hits mostly inhibitors | AID 624418, 2012;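 note: loss of luciferase light is scored as toxicity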
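Step one: seed cells (200 cells/uL, DMEM with 10% Nu serum, 1% pen-strep). Step two: 12-hour incubation at 37 deg C. Step three: pin 23 nL compound, incubate 24 hr. Step four: add luciferase reagent, read luminescence 12 min later.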
Each line names hits and unclear results; the compound was inactive in the other large screens. Calls come from the whole dose curve; as a rule, active = well fitted curve in the direction sought with a large enough effect; inconclusive = small, poorly fitted or top-dose-only effect, or another doubt; inactive = no such curve, though single readings can be large; an effect the other way counts as inactive or inconclusive.

Cc1nc2ccccc2c(N)c1C(=O)/C=C/c1ccccc1	GLP1R inv ag 10µM, HEK293 tox inconclusive
CCCC1=Nc2cc(C(=O)NCC(C)c3ccccc3)ccc2Sc2ccccc21 (configuration not stated)	GLP1R inv ag 3.16µM, HEK293 tox inconclusive (no result: Integrin act MD)
COc1ccc2c(c1)CC(NC(=O)Nc1cc(Cl)ccc1OC)CO2 (configuration not stated)	GLP1R inv ag inconclusive (no result: BRCA1 expr act, GLP1R ag, Integrin act MD)
COc1ccccc1N1CCN(C(=O)c2nn(-c3ccc(C)cc3)c(=O)n(C)c2=O)CC1	none (no result: BRCA1 expr act, GLP1R ag, Integrin act MD)
Cc1ccc(O)c(NC(=O)c2ccc3c(c2)C(=O)N(CC(C)C)C3=O)c1	BRCA1 expr act 7.9µM
O=C(CN1CCN(C(c2ccccc2)c2ccccc2)CC1)NCc1ccccc1	GLP1R inv ag inconclusive
COc1ccc(CNc2cccnc2Cl)cc1	BRCA1 expr act 10µM, GLP1R ag inconclusive (no result: Integrin act MD)
Nc1nnc(SCCOc2ccc(Br)cc2)s1	BRCA1 expr act 11µM
O=C(/C=C/c1ccc2ccccc2c1)c1ccoc1	BRCA1 expr act 13µM
C=CS(=O)(=O)N(Cc1ccccc1)[C@H](CO)CC(C)C	none
CCC(C(=O)Nc1ccc(C(=O)OC)cc1)n1nc(-c2ccc(C)c(C)c2)ccc1=O (configuration not stated)	none (no result: BRCA1 expr act, GLP1R ag, Integrin act MD)
CNc1nc(-c2ccc3c(c2)CCN3C(=O)c2ccccc2F)c(C)s1	BRCA1 expr act inconclusive
CN(C)Cc1c(O)ccc2cc(-c3nc4ccccc4n3C)c(=O)oc12	BRCA1 expr act 13µM
CC(C)c1ccc(Nc2nc(CC(=O)O)cs2)cc1	BRCA1 expr act 5.01µM
CCN(CC)S(=O)(=O)c1cccc(NC(=O)CNC2CCCCCC2)c1	GLP1R inv ag 7.9µM
CC1(C)CC(=O)C2=C(C1)NC(Nc1nc3ccccc3o1)=NC2c1cccnc1 (configuration not stated)	none (no result: GLP1R ag, Integrin act MD, GLP1R inv ag, HEK293 tox)
Cc1ccc(/C=C/c2onc(C)c2S(=O)(=O)N2CCC(C(=O)N3CCCCC3)CC2)cc1	GLP1R inv ag inconclusive
CC(C)(C)CC(C)(C)c1ccc(O)c(CN2CCN(CCC#N)CC2)c1	GLP1R inv ag 11µM
CCCn1c2ccccc2c2cnn(CC(=O)NCC3CCN(Cc4ccccc4C)CC3)c(=O)c21	none (no result: BRCA1 expr act, GLP1R ag, Integrin act MD)
O=C(Cn1cnc2ccccc2c1=O)c1ccccc1	none
Cc1c(C(=O)NCC(c2ccco2)N2CCCC2)sc2ccccc12 (configuration not stated)	GLP1R inv ag 8.91µM
CCCCN1C(=O)N(CCc2ccc(F)cc2)S(=O)(=O)c2cc(C(F)(F)F)ccc21	GLP1R inv ag 10µM
O=C(Nc1ccc(Cl)cc1)NC1CCCCC1Cc1ccco1 (configuration not stated)	GLP1R inv ag 10µM
CCOCCCn1c(SCC(=O)OCC)nc2c(sc3ccccc32)c1=O	none (no result: BRCA1 expr act, GLP1R ag, Integrin act MD)
NS(=O)(=O)c1cccc(NC(=O)CCSc2ccccc2Cl)c1	BRCA1 expr act 10µM
CC(C)CN(CC(C)C)c1ccc(/C=C/c2nc3ccccc3s2)cc1	none (no result: GLP1R ag, Integrin act MD, GLP1R inv ag, HEK293 tox)
CCN(CC)CCNC(=O)c1ccc(NC(=O)c2cn(-c3ccc(F)cc3)nc2-c2cccc(OC)c2)cc1	GLP1R inv ag 8.91µM, HEK293 tox inconclusive
NS(=O)(=O)c1ccc(NC(CNS(=O)(=O)c2ccccc2)c2ccccc2)cc1 (configuration not stated)	Integrin act MD inconclusive, GLP1R inv ag inconclusive
[NH-]CCC([O-])=NC(Cc1cnc[nH]1)C(=O)[O-].[Zn+2] (configuration not stated)	none (no result: BRCA1 expr act, Integrin act MD, GLP1R inv ag, HEK293 tox)
Cc1cc(C)c2oc(-c3cccc(NC(=O)COc4ccc(Cl)cc4C)c3C)nc2c1	none (no result: GLP1R ag, Integrin act MD, GLP1R inv ag, HEK293 tox)
Cc1cccc(C(=O)NC(=O)Nc2c(C)cc(C)nc2C)c1	BRCA1 expr act 3.98µM
C=CCN(C)CC/C=C1\c2ccccc2CSc2ccccc21	GLP1R inv ag inconclusive, HEK293 tox inconclusive
CCc1ccccc1NC(=O)CN(Cc1ccccc1)S(=O)(=O)c1ccc(Br)cc1	GLP1R inv ag inconclusive (no result: BRCA1 expr act, GLP1R ag, Integrin act MD)
O=S(=O)(Nc1ccc(-c2nc3cccnc3s2)cc1)c1ccccc1F	BRCA1 expr act 10µM
Cc1ccc(CCNC(=O)CCn2nc(-c3ccc(C)cc3)ccc2=O)cc1	none (no result: BRCA1 expr act, GLP1R ag, Integrin act MD)
COc1cccc(CNC(=O)c2ccc3c(c2)nc2n3CCC(C)C2)c1 (configuration not stated)	none (no result: BRCA1 expr act, GLP1R ag, Integrin act MD)
Cc1cccc(-c2nnc(NC(=O)c3ccco3)s2)c1	BRCA1 expr act inconclusive, Integrin act MD inconclusive
Cc1ccc2sc(NC(=O)c3ccc4c(c3)OCCO4)nc2c1C	none (no result: BRCA1 expr act, GLP1R ag, Integrin act MD)
Cn1c(NCc2ccc(Cl)cc2)nc2ccccc21	BRCA1 expr act 4.47µM, GLP1R inv ag inconclusive
CS(=O)(=O)N(CC(=O)NCCSCc1ccccc1)c1cc(C(F)(F)F)ccc1Cl	GLP1R inv ag 11µM (no result: BRCA1 expr act, GLP1R ag, Integrin act MD)
CC(C)(Oc1ccc(Cl)cc1)C(=O)NCC(c1ccco1)N1CCCCC1 (configuration not stated)	GLP1R inv ag 8.91µM
Cc1cccc(N(CC(=O)N(C)Cc2ccccc2)S(=O)(=O)c2ccccc2)c1C	GLP1R inv ag inconclusive (no result: Integrin act MD)
CCCCOC(=O)c1ccc(NC(=O)Cn2nnc3sc4c(c3c2=O)CCCC4)cc1	GLP1R inv ag inconclusive (no result: BRCA1 expr act, GLP1R ag, Integrin act MD)
CCOc1ccccc1CNC(=O)c1ccc(-c2nc(CSc3ccc(C)cc3)c(C)o2)cc1	none (no result: BRCA1 expr act, GLP1R ag, Integrin act MD)
COC(=O)c1cc2oc3ccccc3c2n1Cc1c(C)cc(C)cc1C	none (no result: BRCA1 expr act, GLP1R ag, Integrin act MD)
COc1cc2c(NC3CCN(C)CC3)nc(N3CCCN(C)CC3)nc2cc1OCc1ccccc1	none (no result: GLP1R ag, Integrin act MD, GLP1R inv ag, HEK293 tox)
CCOc1ccccc1NC(=O)c1nc(SCc2ccccc2F)ncc1Cl	none (no result: GLP1R ag, Integrin act MD, GLP1R inv ag, HEK293 tox)
CN(C)CC/C=C1\c2ccc(F)cc2Sc2cc(F)c(Cl)cc21	GLP1R inv ag 7.9µM, HEK293 tox inconclusive
CC1CCc2c(C(=O)OCC(=O)Nc3cccc(S(=O)(=O)N4CCCCCC4)c3)csc2C1 (configuration not stated)	GLP1R inv ag 2.5µM
COc1ccc(CNCC(O)COc2ccc3[nH]c(=O)ccc3c2)cc1OC (configuration not stated)	none (no result: BRCA1 expr act, Integrin act MD, GLP1R inv ag, HEK293 tox)
CCOc1ccc(N2CC(NC(=O)c3ccc4c(c3)OCO4)CC2=O)cc1 (configuration not stated)	none (no result: BRCA1 expr act, GLP1R ag, Integrin act MD)
CC1CCCN(c2ccc(C(=O)NCc3cccs3)cn2)C1 (configuration not stated)	BRCA1 expr act 10µM
Clc1ccc(CSc2ccc(-c3ccco3)nn2)cc1	BRCA1 expr act 13µM
N/C(=N\OC(=O)CCC1CCCC1)c1ccccc1	none
C=C[C@@H]1CN2CCC1C[C@H]2[C@H](O)c1ccnc2ccc(OC)cc12 (some centres not stated)	none (no result: GLP1R ag, Integrin act MD, GLP1R inv ag, HEK293 tox)

Screens: PubChem BioAssay, National Center for Advancing Translational Sciences (NCATS)
